# SKKanGAS inh – S. pyogenes SKKanGAS growth inhibitors in kanamycin, primary screen, streptokinase expression inhibitor project, SKKanGAS strain, BacTiter-Glo luminescence; AID 1662, 2009; 6 h; inhibition, % at 7.5 µM; hit rate 1.3% among 300,000;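 active = mean replicate score, as percent of positive control median, at least 50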;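 also: strain carries kanamycin resistance gene driven by streptokinase promoter and grows in 40 µg/ml kanamycin; loss of luminescence reflects streptokinase promoter inhibition or plain growth inhibition; 0% = median of DMSO wells and 100% = positive control at its reference dose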
# NALP1 inh – NALP1 inflammasome inhibitors in reconstituted yeast, colorimetric, S. cerevisiae, triplicate retest. hit rate 0.61% among 280,000. S. cerevisiae NALP1/ASC/caspase-1 growth, X-gal OD620, 72 h. inhibition, % at 10 µM. AID 2071, 2009; in the data active = inhibition mostly above about 24%, no sharp cut-off; inactive = mostly below about 32%
# NALP3 yeast inh – NALP3 inflammasome inhibitors in reconstituted yeast, primary screen, luminescence, uHTS; hit rate 0.39% among 330,000; Yeast reconstituted NLRP3/ASC/caspase-1, beta-gal luminescence, 24 h; inhibition, % at 10 µM;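 active = inhibition of 50% or more; inactive = inhibition below 50%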;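 also: plate controls were induced DMSO wells for no effect and uninduced yeast grown without galactose for full effect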
# tim10-1 inh – growth inhibitors of tim10-1 mutant yeast, primary screen, luminescence, uHTS. inhibition, % at 20 µM. S. cerevisiae tim10-1 ts strain growth, BacTiter-Glo, 24 h. hit rate 2.2% among 330,000;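 active = inhibition of at least 40%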;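 also: mutant grown at 25 °C; 0% = DMSO wells with yeast and 100% = wells holding no yeast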
# tim23-1 inh – growth inhibitors of tim23-1 mutant yeast, primary screen, luminescence, uHTS. AID 463212, 2010. inhibition, % at 20 µM. hit rate 1.3% among 330,000. S. cerevisiae tim23-1 growth, BacTiter-Glo luminescence, 24 h;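 active = growth inhibition of the mutant yeast at or above 50%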;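 also: temperature-sensitive mutant grown at 25 °C; plate controls were DMSO-treated mutant yeast for no effect and medium wells lacking yeast for full effect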
# TIM10 inh – growth inhibitors of isogenic TIM10 control yeast, primary screen, counter-screen for tim10-1 yeast inhibitor project, luminescence, uHTS. inhibition, % at 10 µM. hit rate 1.4% among 330,000. S. cerevisiae TIM10 strain growth, BacTiter-Glo luminescence, 24 h. AID 463195, 2010;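 active = inhibition of 40% or more at the single tested concentration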;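 also: wild-type TIM10 isogenic control strain grown at permissive 25 °C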
# tim10-1 confirm – growth inhibitors of tim10-1 mutant yeast, confirmation, single concentration, luminescence, S. cerevisiae; shares compounds with tim10-1 inh; S. cerevisiae tim10-1 ts strain growth, BacTiter-Glo, 24 h; inhibition, % at 20 µM; hit rate 56% among 7,400;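 active = inhibition of yeast growth at or above a set limit in either of two repeat tests at 20 µM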;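 also: tim10-1 mutant grown at permissive 25 °C to find synthetic lethal compounds; 0% = DMSO yeast wells and 100% = medium wells without yeast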
# TIM10 conf – growth inhibitors of wild-type TIM10 yeast, confirmation, counter-screen for tim10-1 synthetic lethality project, single concentration, luminescence, S. cerevisiae. shares compounds with TIM10 inh. S. cerevisiae tim10 strain growth, BacTiter-Glo luminescence, 24 h. inhibition, % at 10 µM. hit rate 63% among 4,600;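 active = inhibition of yeast growth at or above a set limit in either of two replicates at 10 µM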;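 also: this counterscreen used the strain with wild-type TIM10; 0% = yeast with DMSO and 100% = medium wells lacking yeast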
# tim23-1 conf – tim23-1 mutant yeast growth inhibitors, confirmation, luminescence, single concentration; shares compounds with tim23-1 inh; S. cerevisiae tim23-1 growth, BacTiter-Glo luminescence, 24 h; inhibition, % at 20 µM; hit rate 83% among 4,400;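 active = inhibition above about 39% in either of two replicate wells at 20 µM, limit read from the data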;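 also: temperature-sensitive tim23-1 mutant grown at 25 °C; 0% = DMSO wells with yeast and 100% = medium wells without yeast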
# Active calls of the source: *; · = no result given. Rows were chosen to be rich in hits. Some 4.9% of all compounds tested hit in one or more screens of this group.
SMILES,SKKanGAS inh,NALP1 inh,NALP3 yeast inh,tim10-1 inh,tim23-1 inh,TIM10 inh,tim10-1 confirm,TIM10 conf,tim23-1 conf
C/C(=N\NC(=O)c1ccc(CN2CCc3ccccc3C2)cc1)c1ccccc1O,24.8,0.6,13.5,46.5*,74.1*,45.3*,29.2,48.2*,78.6*
Cc1ccc(CNc2oc(-c3cccs3)nc2C#N)cc1,1.0,30.3,37.9,43.7*,52.2*,17.8,25.8,·,46.5*
CCc1nnc(NC(=O)c2ccc(OC)c(S(=O)(=O)N3CCCC3)c2)s1,·,·,-13.1,12.9,19.8,16.5,·,·,·
Cc1ccc(NC(=O)CNC(=O)CC23CC4CC(CC(C4)C2)C3)c(O)c1,29.2,·,19.2,20.8,39.7,2.4,·,·,·
Cc1ccsc1C(C(=O)NCc1ccccc1)N(C(=O)c1csnn1)c1ccccc1 (configuration not stated),0.3,7.3,26.3,11.7,5.2,0.0,·,·,·
O=C(c1cc(COc2ccc(F)cc2Cl)on1)N1CCCCCCC1,0.4,17.9,21.6,41.0*,50.7*,14.2,15.7,·,42.0*
COc1ccc(O)c(C(=O)c2cnn(S(=O)(=O)c3ccc(C)cc3)c2)c1,·,·,32.0,53.8*,52.4*,26.0,35.3*,·,51.5*
CN1C(=O)N(CC(=O)N2CCN(c3ccccc3F)CC2)C(=O)C12CCCCC2,·,·,13.8,0.3,-4.4,-7.1,·,·,·
O=C(NC(=S)Nc1ccc(N2CCOCC2)c(Cl)c1)c1sc2ccccc2c1Cl,4.3,0.2,-7.5,4.8,1.5,7.3,·,·,·
CC1=CC(=NOC(=O)c2cccc([N+](=O)[O-])c2)C=C(C)C1=O,1.3,12.5,8.5,45.0*,57.3*,20.1,35.7*,·,64.2*
Cc1cc[n+](CC[n+]2ccc(C)cc2)cc1,0.8,·,0.2,-28.1,-14.6,-6.8,·,·,·
COC1=C(Nc2ccc(O)cc2)C(=O)c2ccccc2C1=O,12.3,47.1,18.5,38.8,41.9,35.9,·,·,·
CCCNC(=O)c1ccc2c(c1)C1C3CCC(C3)C1C(c1ccccc1)N2 (configuration not stated),6.0,25.4,1.2,46.9*,53.2*,37.3,44.2*,·,57.5*
O=C(CCc1ccccc1)Nc1cccc(S(=O)(=O)N2CCOCC2)c1,·,·,-3.5,7.2,19.1,11.9,·,·,·
S=C(NCc1ccco1)N1CCN(Cc2ccc(Cl)cc2Cl)CC1,1.9,1.7,22.8,50.9*,70.3*,47.6*,53.5*,43.0*,61.5*
O=C(NC(=S)N1CCc2ccccc21)c1ccc(Br)o1,-2.6,-2.2,9.4,62.3*,63.6*,67.3*,56.5*,57.1*,66.3*
CC(=O)NC12CC3CC(C1)CC(C(=O)Nc1nc4c(C)cccc4s1)(C3)C2,13.6,8.1,-3.1,18.6,18.6,9.4,·,·,·
CC(=O)N(C(C)=O)N1C(=O)/C(=C/c2ccc(Cl)cc2)SC1=S,-6.2,-19.7,-10.0,63.9*,74.8*,56.6*,58.0*,80.5*,39.2*
COc1ccc(S(=O)(=O)NNc2nc(C)cc(C)n2)cc1[N+](=O)[O-],0.9,16.3,15.9,-5.3,-6.2,4.8,·,·,·
CSc1ncccc1-c1nc2ccccc2[nH]1,3.5,-10.4,30.7,25.8,29.3,22.7,·,·,·
Cc1cc(C)nc(/N=c2/ssnc2Cl)c1,-4.9,-3.7,43.9,81.0*,91.4*,77.1*,82.5*,94.7*,67.9*
COc1c(Cl)cnn(-c2ccccc2)c1=O,-4.1,·,1.7,3.0,-3.2,15.2,·,·,·
CC(C)NC(=O)c1c(O)c2cccc3c2n(c1=O)CCC3,-3.5,4.9,13.9,18.3,2.7,2.6,·,·,·
O=C(OC(c1ccccc1)c1nccc2ccccc12)c1cc([N+](=O)[O-])cc([N+](=O)[O-])c1 (configuration not stated),6.9,18.5,18.1,53.9*,57.0*,42.7*,44.5*,-6.6,47.3*
O=C(CSC(=S)N1CCCC1)c1cc(Br)cc(Br)c1O,14.4,15.6,14.7,58.0*,51.8*,56.7*,46.2*,48.1*,65.9*
SMILES,SKKanGAS inh,NALP1 inh,NALP3 yeast inh,tim10-1 inh,tim23-1 inh,TIM10 inh,tim10-1 confirm,TIM10 conf,tim23-1 conf
CCCCOc1cccc(-c2nnc(N)s2)c1,-0.1,-12.9,2.0,53.1*,51.8*,29.1,36.5*,·,49.6*
Cc1ccc(CNC(=O)C(=O)NCC2OCCN2S(=O)(=O)c2ccc(Br)cc2)cc1 (configuration not stated),2.2,-0.9,-0.5,17.7,9.2,4.2,·,·,·
Cc1cc(OC(=O)c2ccc(S(=O)(=O)N3CCOCC3)cc2)c([N+](=O)[O-])c(=O)[nH]1,·,5.8,·,·,·,·,·,·,·
CCOCCCNC(=O)/C(C#N)=C/c1ccc([N+](=O)[O-])o1,3.8,-12.2,-0.9,84.0*,75.3*,67.9*,78.9*,94.2*,73.7*
COc1ccc(-c2cn(CCN)c(-c3ccncc3)n2)cc1,·,·,-3.8,-3.4,-6.0,-11.0,·,·,·
COc1ccc(/C=C/c2nnc(NC(=O)C(C)(C)C)s2)cc1,1.1,·,26.5,41.1*,52.1*,29.6,31.4*,·,46.1*
N/C(=N\OC(=O)C12CC3CC(CC(C3)C1)C2)c1ccccc1,-14.5,-5.0,13.3,64.5*,70.4*,78.7*,53.7*,77.9*,70.9*
CC1(C)CC(=O)C2=C(C1)Oc1nc3ccccc3cc1C2C(C#N)C#N (configuration not stated),-2.7,7.9,24.6,61.0*,63.4*,53.6*,58.9*,63.5*,67.9*
O=C(NCc1n[nH]c(=O)c2ccccc12)C1CC(=O)N(c2ccc(Cl)cc2)C1 (configuration not stated),-1.5,·,11.9,8.7,1.4,-0.8,·,·,·
CC(=O)Nc1ccc(OCc2nnc(-c3ccc(Cl)cc3)o2)cc1,-21.8,-34.1,22.4,3.5,19.4,2.8,·,·,·
Brc1ccc(C2=CC(c3cccs3)n3ncnc3N2)cc1 (configuration not stated),5.0,-7.0,22.6,50.0*,51.6*,36.2,38.5*,·,53.8*
Cc1ccc(C(=O)/C=C/c2ccc(-c3ccc(C)cc3)o2)cc1,0.1,22.2,2.4,63.5*,60.1*,57.3*,63.6*,65.7*,76.3*
COC(=O)C1=C(C)NC(=S)NC1c1ccc(-c2cccc(Cl)c2)o1 (configuration not stated),-2.3,1.1,12.1,50.3*,52.1*,53.2*,38.6*,1.4,48.6*
